Measured values taken from PubChem BioAssay AID602350 (Broad Institute, 2012).
Results with a measured potency or affinity are listed apart. The source made the active and inactive calls.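 Rule for the calls: active = absorbance falls by 30% or more versus neutral controls, with a potency fitted within twice the top valid dose; inconclusive = no clear call, values can overlap the other calls; inactive = change opposite to expected direction, plus the rest.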

Each compound was assayed against Protein disulfide-isomerase (Homo sapiens) (UniProt P07237) (assay: inhibition of PDI-driven insulin aggregation – biochemical, turbidity, absorbance, cherry-picked samples, dose response (AID 602350)). Details: recombinant PDI insulin aggregation, absorbance 650 nm, 90 min; series mostly up to 19.5 µM.
Sequence of Protein disulfide-isomerase (Homo sapiens) (P07237 whole entry, looked up): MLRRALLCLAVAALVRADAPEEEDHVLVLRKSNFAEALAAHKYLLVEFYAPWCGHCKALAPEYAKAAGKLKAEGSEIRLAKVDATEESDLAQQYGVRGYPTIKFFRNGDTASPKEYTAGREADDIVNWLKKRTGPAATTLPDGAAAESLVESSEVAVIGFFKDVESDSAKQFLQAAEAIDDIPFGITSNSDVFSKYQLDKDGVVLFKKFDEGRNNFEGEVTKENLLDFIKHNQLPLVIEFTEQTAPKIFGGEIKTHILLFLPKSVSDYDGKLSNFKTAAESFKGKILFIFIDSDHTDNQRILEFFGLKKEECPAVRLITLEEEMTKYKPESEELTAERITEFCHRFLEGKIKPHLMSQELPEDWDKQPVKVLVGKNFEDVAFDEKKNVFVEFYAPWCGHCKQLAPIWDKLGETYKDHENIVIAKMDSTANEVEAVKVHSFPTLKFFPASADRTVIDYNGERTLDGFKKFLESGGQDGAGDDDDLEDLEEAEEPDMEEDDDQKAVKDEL

outcome, inactive:
O=C(NCCCN1CCOCC1)C(Sc1ccccc1)c1ccccc1 (stereo not drawn), Cc1ccc2c(c1)Oc1ccc(NC(=O)CCl)cc1C(=O)N2, O=C(Cn1nnc2ccccc21)OCC(=O)c1ccccc1, O=C(CN(CCc1ccccc1)C(=O)CNS(=O)(=O)c1ccccc1)NCC1CCCO1 (stereo not drawn), CCOC(=O)c1cc(S(=O)(=O)N2CCN(C(=O)OCC)CC2)cn1C, CC(=O)N(C)C1(c2nnnn2CCOC(=O)Nc2ccc(Cl)cc2)CCCCC1, CCCN(CCC)S(=O)(=O)c1ccc(C(=O)Nc2nnc(COC)o2)cc1, CC1CCCN(c2cc3c(cc2[N+](=O)[O-])C(=O)N(c2ccccc2)C3=O)C1 (stereo not drawn), COc1ccc(C2c3ccc(O)cc3Oc3ncn(Cc4ccco4)c(=N)c32)cc1OC (stereo not drawn), COc1c(Br)cc(C(N)=O)cc1OCc1ccccc1, CCCCC1CCC(c2nc(-c3ccccn3)no2)CC1 (stereo not drawn), O=C(/C=C/c1ccccc1)Nc1scc(-c2ccccc2)c1C(=O)O, CCC(=O)N1CCc2cc(S(=O)(=O)CCC(=O)NCc3ccco3)ccc21, O=C(c1ccc(NS(=O)(=O)c2ccccc2)cc1)N1CCOCC1, COCC(=O)N(C)C1(c2nnnn2CCOC(=O)Nc2ccc(Cl)cc2)CCCC1, COc1ccc(OC)c(CN2CCN(Cc3cc(=O)oc4cc(O)ccc34)CC2)c1, CCOC(=O)c1c(CN(C)C)n(-c2ccc(C)cc2)c2cc(Br)c(O)cc12, Cc1noc(C)c1S(=O)(=O)Nc1ccc2c(c1)CC(=O)N([C@@H](C)CO)C[C@H](C)[C@@H](CN(C)S(=O)(=O)c1ccc(F)cc1)O2, Cc1sc(NC(=O)CCl)c(C(=O)c2ccccc2)c1C, C[C@H]1CN([C@@H](C)CO)C(=O)Cc2cc(NC(=O)Nc3ccccc3)ccc2O[C@@H]1CN(C)Cc1ccccc1, O=C(NC(Cc1c[nH]c2ccccc12)C(=O)N/N=C/c1cccnc1)c1cccs1 (stereo not drawn), O=C(c1ccc(S(=O)(=O)N2CCCCC2)cc1)N1CCN(Cc2ccc3c(c2)OCO3)CC1, CCOC(=O)c1c(CN2CCN(CCO)CC2)n(C)c2cc(Br)c(OC)cc12
